39 compounds from PubChem BioAssay (NCATS) can be followed below.

Results filed as inconclusive are left out. A call without a number means that no potency is given here. Calls of active or inactive are those of the source. Calls follow the shape of the dose curve; as a rule, active = well fitted inhibition curve with a large enough effect; inconclusive = small, poorly fitted or top-dose-only effect; inactive = flat fitted curve, though single readings scatter.
Potency is read from the fitted curve at half-maximal effect.

This test is described as follows: P-glycoprotein substrates identified in KB-8-5-11 adenocarcinoma cell line, qHTS therapeutic library screen (AID 1346987). Also: nearly all actives have a fitted effect of over 65% in size. The note with it: KB-8-5-11 (P-gp overexpressing) viability, CellTiter-Glo, 72 h; series mostly up to 44.5 µM. In outline:
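Human cervical adenocarcinoma KB-8-5-11 cells, selected in colchicine to over-express P-gp and assayed without it, were exposed for 72 h to titrated compounds. An ATP-based luminescent viability signal gave AC50.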
(In qHTS, concentration-response curves come from the screen itself.)
For the compound `CC(C)CC(=O)O[C@@H]1OC=C(CO[C@@H]2O[C@H](CO)[C@@H](O)[C@H](O)[C@H]2O)[C@H]2[C@@H]3O[C@H]3[C@@](O)(CO)[C@@H]12`, the Potency entry is “inactive”. Same read-out and setting: the entry for `C=C[C@H]1CN2CC[C@H]1C[C@@H]2C(O)c1ccnc2ccc(OC)cc12` (some centres undefined) is “inactive”. On the same count and under the same terms, the entry for `CCOc1cc(CC(=O)NC(CC(C)C)c2ccccc2N2CCCCC2)ccc1C(=O)O` (centres undefined) is “inactive”. Same read-out and setting: the same measure for `CC(C)=CCC[C@](C)(O[C@@H]1O[C@H](CO)[C@@H](O)[C@H](O)[C@H]1O)[C@H]1CC[C@]2(C)[C@@H]1[C@H](O)CC1[C@@]3(C)CC[C@H](O)C(C)(C)C3[C@@H](O[C@@H]3O[C@H](CO)[C@@H](O)[C@H](O)[C@H]3O)C[C@]12C` (some centres undefined): “inactive”; for `Cc1cn(C2C=CC(CO)O2)c(=O)[nH]c1=O` (centres undefined): “inactive”.

On to `Cc1cc(O)c(-c2ccc([C@@H](C)CN(C)C)cc2)c2c1[nH]c(=O)c1sccc12`, for which the Potency is 82 nM (active).

With `CC1CCC2(C=O)C(CO)=CCCC2C1(C)CC(=O)O` (centres undefined), the Potency result was “inactive”. The same measure, in the same setting: the entry for `C=CC(=O)Nc1cccc(CN2C(=O)N(c3c(Cl)c(OC)cc(OC)c3Cl)Cc3cnc(NCCCCN(CC)CC)nc32)c1` is “inactive”. Same read-out and setting: the same measure for `COC(=O)CCC(=O)OC[C@]1(C)CCC[C@@]2(C)C3CC[C@]4(C)C=CC3(CCC12)C4` (some centres undefined): “inactive”; for `CC1=CC2/C=C(\C)CC[C@@H](O)[C@@H](O)[C@@H]3O[C@@H]3C(=O)[C@]23C(=O)N[C@@H](CC(C)C)[C@@H]3[C@@H]1C` (some centres undefined): “inactive”; for `COc1ccc(C(=O)Nc2ncc(-c3ccc(C(=O)O)cc3)s2)cc1`: 2910 nM (active).

`O=C(O)/C=C/c1ccc(-c2ccc(O)c(C34CC5CC(CC(C5)C3)C4)c2)cc1`: the Potency is 580 nM (active).

Regarding `C=CC[C@]12C[C@@H](OC)C(=O)C(OC)=C1O[C@@H](c1cc(OC)c3c(c1)OCO3)[C@@H]2C`, the Potency result is “inactive”. The same measure, in the same setting: the same measure for `CC(C)N(CCCCOCC(=O)NS(C)(=O)=O)c1cnc(-c2ccccc2)c(-c2ccccc2)n1`: “inactive”. The same measure, in the same setting: the same measure for `CC1(C)CC2C(O)c3cocc3CC(C)(O)C2C1` (centres undefined): “inactive”. The same measure, in the same setting: the same measure for `C/C=C/C1=CC2=C(CO1)C(=O)C(C)(O)C(OC(=O)c1c(C)cc(OC)cc1O)C2` (centres undefined): “inactive”; for `CCC(CC)C(=O)Nc1sc2c(c1C#N)CCC(C(C)(C)CC)C2` (centres undefined): “inactive”. As for `Fc1ccc2nc(CCC#Cc3ccccn3)cn2c1`, the Potency result was “inactive”. On the same count and under the same terms, the same measure for `C[C@H](C(=O)NC1CCCC1)N(C(=O)Cn1nnc(-c2ccc3c(c2)OCO3)n1)C1CCCCC1`: “inactive”; for `C=C1C(OC(C)=O)CCC2(C)CC3(OC)OC(=O)C(C)=C3CC12` (centres undefined): “inactive”.

In the case of `Cc1c(C(=O)N2CCOc3ccc(-c4ccc(N)nc4)cc3C2)ccc(S(C)(=O)=O)c1F`, the Potency is 10300 nM (active). On the same count and under the same terms, the same measure for `NC(=O)[C@H]1CCS[C@@H]2C[C@]3(CCCN3C(=O)Cc3ccc(NC(=O)COc4ccc(Cl)cc4Cl)cc3)C(=O)N12`: 20600 nM (active). For `CCC(=O)O[C@H]1C(C)(C)[C@H]([C@@H](O)C(=O)OC)[C@]2(C)C(=O)[C@@]1(O)[C@H]1O[C@]13C1CC(=O)O[C@@H](c4ccoc4)[C@]1(C)CCC32` (some centres undefined), the Potency result was “inactive”. In the case of `C[C@H]1CC[C@@]2(OC1)O[C@H]1CC3C4CC[C@H]5C[C@@H](O)[C@H](O)C[C@]5(C)C4=CC(=O)[C@]3(C)[C@H]1[C@@H]2C` (some centres undefined), the Potency entry is “inactive”. On to `C[C@@H]1O[C@@H](O[C@H]2[C@H](O)[C@@H](O)[C@H](O[C@H]3[C@H](O[C@H]4CC[C@@]5(C)C(=CC[C@@H]6C5CC[C@]5(C)[C@@H]7[C@H](C[C@@H]65)O[C@]5(CC[C@@](C)(CO[C@@H]6O[C@H](CO)[C@@H](O)[C@H](O)[C@H]6O)O5)[C@H]7C)C4)O[C@H](CO)[C@@H](O)[C@@H]3O)O[C@@H]2CO)[C@H](O)[C@H](O)[C@H]1O` (some centres undefined), for which the activity change, negative = cytotoxicity is 4.84% [at 9.29 µM] (inactive). With `COc1ccc([C@@H]2OC[C@H]3[C@@H]2CO[C@@H]3c2ccc(OC3OC(CO)C(O)C(O)C3O)c(OC)c2)cc1OC` (some centres undefined), the Potency result was “inactive”. Still for that read-out and setting: the entry for `C[C@@H]1C(=O)O[C@H]2[C@H](O)C34[C@H]5C[C@@H](C(C)(C)C)C36[C@@H](OC(=O)[C@@H]6O)O[C@@]4(C(=O)O5)[C@@]12O` (some centres undefined) is “inactive”; for `CCNC(=O)Nc1ncc(-c2cc(-c3c(C)cc(OC)cc3C)nc(-c3cnccn3)n2)s1` it is “inactive”. Turning to `CC1(C)CCCC2(C)C1CC(=O)C13CC(CCC12)C(O)(CO)C3` (centres undefined), the Potency entry is “inactive”. With `C[C@@H]1CN(Cc2ccccc2)C[C@H]1c1nc2c(cnn2C2CCOCC2)c(=O)[nH]1`, the Potency entry was “inactive”.

For the compound `CCc1ccc(Cc2ccc3c(c2)[C@]2(OC3)O[C@H](CO)[C@@H](O)[C@H](O)[C@H]2O)cc1`, the Potency entry was “inactive”.

In the case of `CC[C@]1(O)CC2CN(CCc3c([nH]c4ccccc34)[C@@](C(=O)OC)(c3cc4c(cc3OC)N(C)[C@H]3[C@@](O)(C(=O)OC)[C@H](OC(C)=O)[C@]5(CC)C=CCN6CC[C@]43[C@@H]65)C2)C1` (some centres undefined), the Potency was 1030 nM (active). In the case of `CC1(C)CC[C@]2(C(=O)O[C@@H]3O[C@H](CO[C@@H]4O[C@H](CO)[C@@H](O)[C@H](O)[C@H]4O[C@@H]4O[C@H](CO)[C@H](O)[C@H](O)[C@H]4O)[C@@H](O)[C@H](O[C@@H]4O[C@H](CO)[C@@H](O)[C@H](O)[C@H]4O)[C@H]3O)CC[C@]3(C)C(=CCC4[C@@]5(C)CC[C@H](O[C@@H]6OC[C@@H](O)[C@H](O)[C@H]6O)[C@@](C)(C(=O)O)C5CC[C@]43C)[C@@H]2C1` (some centres undefined), the outcome is “inactive [at 9.29 µM]”. Turning to `Cc1ccc(-c2c(C(=O)CF)n(CCCO)c3ncnc(N)c23)cc1`, the Potency entry was “inactive”.

On to `C/C=C/C=C/C=C/C(=O)OC1C=C(C=O)C(O)(C(=O)O)C2(C)CCCC(C)(C)C12` (centres undefined), for which the Potency result was “inactive”. Still for that read-out and setting: the figure for `CN1CCN(Cc2ccc(-c3cnc4[nH]cc(-c5ccc6[nH]ccc6c5)c4c3)cc2)CC1` is 7310 nM (active); for `COC(=O)N1CCC(n2ncc3c(N4CCOCC4)nc(-c4ccc(NC(=O)Nc5ccc(CO)cc5)cc4)nc32)CC1` it is 2590 nM (active); for `C[C@@H]1C[C@@H](O)[C@@]23CO[C@@H](O)[C@@H]2CCC[C@@H]3[C@@]12C[C@@H](c1ccoc1)OC2=O` it is “inactive”.

Turning to `C/C=C1\[C@H](O[C@@H]2O[C@H](CO)[C@@H](O)[C@H](O)[C@H]2O)OC=C2C(=O)OCCc3ccc(O)c(c3)Oc3ccc(cc3)CCOC(=O)C[C@H]21`, the Potency result is “inactive”.
